Screening results as filed in PubChem BioAssay.
Pol eta inh: qHTS for Inhibitors of Polymerase Eta | 390,000 tested, 1.2% active | recombinant Pol eta, fluorescent DNA replication assay | DNA polymerase eta (Homo sapiens), Q9Y253 | Potency, µM (titrated, usually from 114 µM), usual class: inhibitors
Target sequence (Q9Y253 whole entry, looked up): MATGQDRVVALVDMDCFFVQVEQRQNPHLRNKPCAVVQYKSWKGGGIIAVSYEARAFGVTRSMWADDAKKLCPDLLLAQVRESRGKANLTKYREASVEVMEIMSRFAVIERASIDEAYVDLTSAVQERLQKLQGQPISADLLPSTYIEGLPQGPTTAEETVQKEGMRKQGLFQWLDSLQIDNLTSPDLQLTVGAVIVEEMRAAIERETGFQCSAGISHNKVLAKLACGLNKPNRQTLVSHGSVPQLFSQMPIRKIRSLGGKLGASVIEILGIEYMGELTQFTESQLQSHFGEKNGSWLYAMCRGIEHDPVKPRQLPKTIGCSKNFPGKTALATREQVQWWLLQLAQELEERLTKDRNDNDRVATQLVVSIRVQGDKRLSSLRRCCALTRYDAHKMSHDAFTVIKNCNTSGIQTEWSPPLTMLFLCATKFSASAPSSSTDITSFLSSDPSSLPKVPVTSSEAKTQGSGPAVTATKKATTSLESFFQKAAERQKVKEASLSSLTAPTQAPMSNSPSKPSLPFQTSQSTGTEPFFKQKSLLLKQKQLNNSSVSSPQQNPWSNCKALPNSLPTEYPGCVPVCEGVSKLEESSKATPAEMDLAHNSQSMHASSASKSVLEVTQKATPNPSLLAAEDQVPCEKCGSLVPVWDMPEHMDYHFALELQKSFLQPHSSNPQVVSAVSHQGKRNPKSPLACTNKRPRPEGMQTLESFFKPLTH
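Pol eta at 10 nM preincubated with compounds 15 min at room temperature; reaction started with fluorescent substrate (50 nM final) and read kinetically at 0 and 10 min.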
Pol iota inh: qHTS for Inhibitors of Polymerase Iota. DNA polymerase iota (Homo sapiens), Q9UNA4. Pol iota fluorescent replication assay, 10 min. Potency, µM (highest dose often 115 µM), usual class: inhibitors. 390,000 tested, 1% active
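Fluorescent replication assay read twice, at 0 min and 10 min after adding 50 nM (final) substrate. Enzyme (10 nM) and compounds were first incubated 15 min at room temperature; enzyme-free buffer wells were negative controls.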
TDP1 block: qHTS Assay for Inhibitors of Tyrosyl-DNA Phosphodiesterase (TDP1). AID 485290, 2010. Potency, µM (top dose mostly 130 µM), usual class: inhibitors. 350,000 tested, 0.28% active. recombinant TDP1, AlphaScreen DNA substrate cleavage; also: nearly all actives have a fitted effect of over 40% in size
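Recombinant human Tdp1 (E. coli-expressed, 1 nM final) preincubated with compounds 15 min at room temperature, then 5'-biotin/3'-phosphotyrosine-FITC DNA substrate (15 nM final) added for 5 min. AlphaScreen beads (10 ug/ml final) added 10 min; cleavage lowers signal.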
POLB inh: qHTS Assay for Inhibitors of DNA Polymerase Beta. Potency, µM (titrated, usually from 114 µM), usual class: inhibitors. 340,000 tested, 1.3% active. P06746. Pol beta primer extension/strand displacement, fluorescence kinetic
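Kinetic readout of DNA synthesis with strand displacement by Pol beta. Compound and 10 nM enzyme sit 15 min at room temperature; 50 nM substrate starts the reaction, read immediately and at 10 min.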
FEN1 inhibitor: qHTS Assay for the Inhibitors of Human Flap endonuclease 1 (FEN1). Potency, µM (top dose mostly 114 µM), hits mostly inhibitors. Recombinant FEN1 flap cleavage, fluorescence, 15 min. AID 588795, 2011. 390,000 tested, 0.35% active; also: nearly all actives have a fitted effect of over 65% in size
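FEN1 at 10 nM, compound pretreatment for 15 min (room temperature), 50 nM final substrate to initiate; endpoint reads at 0 and 15 min; DMSO-only plates used as vehicle background.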
Pol kappa inh: qHTS for Inhibitors of Polymerase Kappa | DNA polymerase kappa (Homo sapiens), Q9UBT6 | purified Pol kappa, fluorescent DNA synthesis assay, 10 min | Potency, µM (doses to about 107 µM), usual class: inhibitors | 400,000 tested, 0.53% active | AID 588579, 2011
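Pol kappa 10 nM + cpd, 15 min RT; start w/ substrate 50 nM final; fluorescence kinetic read, 0 and 10 min. Neg ctrl: buffer, no enzyme.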
Large screens that a line does not name were inactive. An excerpt weighted towards active compounds, which were near 2.4% of everything screened. Calls follow the shape of the dose curve; as a rule, active = well fitted curve in the direction sought with a large enough effect; inconclusive = small, poorly fitted or top-dose-only effect, or another doubt; inactive = no such curve, though single readings can be large; an effect the other way counts as inactive or inconclusive.

COc1cc(/C=C2\C(=O)NN(c3ccc(C)cc3)C2=O)cc([N+](=O)[O-])c1O	Pol eta inh 22.4µM, POLB inh inconclusive
CC(=O)Oc1cc2c(c3ccccc13)CCC2=O	none (no result: TDP1 block, POLB inh)
CCC(C(=O)NCc1ccccc1)n1ncn2c(cc3occc32)c1=O (stereo unspecified)	none
COc1ccc(NC(=O)c2cc(C)nc3ccccc23)cc1S(=O)(=O)N1CCOCC1	none (no result: POLB inh)
CCOC(=O)c1c(-c2ccco2)csc1NC(=O)CSc1nnc(N)s1	Pol eta inh inconclusive, Pol iota inh 35.5µM, POLB inh 28.2µM, Pol kappa inh inconclusive
Cn1cncc1C#Cc1c(C=O)n(C)c2ccccc12	Pol iota inh inconclusive, TDP1 block 56.2µM, FEN1 inhibitor inconclusive (no result: POLB inh)
O=S(=O)(Nc1nc(-c2ccccc2)cs1)c1cc(Cl)ccc1Cl	Pol eta inh inconclusive, Pol iota inh inconclusive, POLB inh 44.7µM
CCCC1(C)C(C#N)(C#N)C1(C#N)C#N	none (no result: Pol eta inh, Pol iota inh, TDP1 block, POLB inh, FEN1 inhibitor)
O=C(CNC(=O)c1ccccc1)OC(C(=O)Nc1ccc2c(c1)OCO2)c1ccccc1 (stereo unspecified)	none (no result: Pol eta inh, Pol iota inh, POLB inh, FEN1 inhibitor, Pol kappa inh)
Cc1ccc(-c2nc3ncccc3o2)cc1NC(=O)c1ccc([N+](=O)[O-])o1	none
COc1cc(/C=C2/C(=O)N(c3ccc(Br)cc3)N=C2C)cc(OC)c1OC	Pol iota inh inconclusive (no result: TDP1 block)
Cc1ccc(-c2cc(-c3ccccc3)nc(N)c2C#N)o1	none (no result: TDP1 block)
Cc1cc(C)nc(NC(=O)c2ccc([N+](=O)[O-])o2)n1	Pol eta inh inconclusive, Pol iota inh 71µM, TDP1 block inconclusive
Cc1nc(SCC(=O)Nc2cc(C(N)=O)cc(C(N)=O)c2)c2c(C)c(C)sc2n1	Pol iota inh inconclusive, TDP1 block 10µM
Cc1cc(/C=C2/C(=N)N3C(=NC2=O)SN=C3S(C)(=O)=O)c(C)n1-c1ccccc1F	Pol eta inh 79.4µM, Pol iota inh inconclusive
Cc1c(C(=O)N/N=C/c2ccc(-c3ccccc3[N+](=O)[O-])o2)sc(N)c1C#N	Pol eta inh 14.1µM, Pol iota inh 56.2µM (no result: TDP1 block)
O=C(/C=C/c1c(Cl)nc2ccccn12)N1CCN(c2ccc(F)cc2)CC1	TDP1 block 79µM, POLB inh inconclusive
COC(=O)c1ccccc1NC(=O)Cn1c(=O)n(CCC(=O)NCc2ccc3c(c2)OCO3)c(=O)c2ccccc21	none
CCc1cccc(NC(=O)CN(C)S(=O)(=O)c2ccc3c(c2)n(C)c(=O)c(=O)n3C)c1	none
Oc1cc(Nc2cccnc2)cc2cccnc12	none (no result: POLB inh)
Cc1cc(-c2nc3ncccc3o2)ccc1NC(=O)c1ccc([N+](=O)[O-])o1	Pol eta inh 50µM, Pol iota inh 3.5µM, FEN1 inhibitor inconclusive (no result: TDP1 block, POLB inh)
CCOc1ccc(OCC)c(NC(=O)c2cc(-c3cccs3)nc3ccccc23)c1	Pol iota inh 89µM, Pol kappa inh inconclusive
CCCNC1=C(N(C(C)=O)c2cccc(F)c2)C(=O)c2ccccc2C1=O	Pol iota inh 79µM
Cc1ccc(NC(=O)c2ccc(NC(=O)N3CCSc4ncccc43)cc2)c(Cl)c1	none
Cc1ccc(S(=O)(=O)N(C)C)cc1NC(=O)C(C)OC(=O)CC1CC2CCC1C2 (stereo unspecified)	none (no result: Pol iota inh, TDP1 block, POLB inh, FEN1 inhibitor, Pol kappa inh)
O=C(CCS(=O)(=O)c1ccccc1)Nc1nc2ccc(F)cc2s1	none (no result: POLB inh)
Cc1ccc(-c2cc(C(=O)N3CCN(c4ccc(F)cc4)CC3)c3ccccc3n2)o1	Pol eta inh inconclusive, Pol iota inh 35µM, POLB inh 28µM
COc1cc2nc(N3CCNCC3)nc(N)c2cc1OC	Pol eta inh inconclusive, POLB inh inconclusive, FEN1 inhibitor 56µM, Pol kappa inh inconclusive
